According to PubChem BioAssay (EPA / NIEHS):
Values joined by “and” are separate entries in the source; they are usually repeats but may differ in a detail not shown here. Equal entries are not always repeated. Where a structure was tested more than once in an assay, its records may differ in their call. Active and inactive are the calls of the source. The calls were made as follows: active = hit-call score of the fitted dose curve at least 0.9, where 1 is the maximum; inactive = score below 0.9.

Each molecule was assayed against Heat shock factor protein 1 (Homo sapiens) (UniProt Q00613) (assay: ATG_HSE_CIS: Attagene CIS-FACTORIAL HepG2 Assay for human Heat Shock Transcription Factor 1 (HSE) (AID 2282953)). Conditions: HepG2 HSE cis-reporter, Attagene RNA transcription; actives raise or lower the signal.
Procedure: ATG_CIS is a cell-based, multiplexed-readout assay that uses HepG2, a human liver cell line, with measurements taken at 24 hours after chemical dosing in a 24-well plate.ATG_HSE_CIS is one of 52 assay component(s) measured or calculated from the ATG_CIS assay. It is designed to make measurements of mRNA induction, a form of inducible reporter, as detected with fluorescence intensity signals by Reverse transcription polymerase chain reaction (RT-PCR) and Capillary electrophoresis technology.Data from the assay component ATG_HSE_CIS was analyzed into 1 assay endpoint. This assay endpoint, ATG_HSE_CIS, was analyzed with bidirectional fitting relative to DMSO as the negative control and baseline of activity. Using a type of inducible reporter, measures of mRNA for gain or loss-of-signal activity can be used to understand the reporter gene at the transcription factor-level as they relate to the gene HSF1. Furthermore, this assay endpoint can be referred to as a primary readout, because this assay has produced multiple assay endpoints where this one serves a reporter gene function. To generalize the intended target to other relatable targets, this assay endpoint is annotated to the dna binding intended target family, where the subfamily is heat shock protein.
Human liver HepG2 cells are transiently transfected with multiple reporter transcription units (MRTUs) in 6-well plates using FuGene 6 reagent (Roche; 3 ml FuGene/1 mg DNA). The MRTU constructs are regulated by a cis-regulating element (promoter). […] A major difference between the CIS and TRANS system is that in CIS activities of endogenous TFs are measured, whereas the TRANS assay evaluates changes in activities of exogenous, chimeric NR-Gal4 proteins. […] At the end of 24 hour incubation, total RNA was isolated using TriZol reagent (Invitrogen). The isolated RNA is then reverse-transcribed using oligo(dT) primer and Mo-MLV reverse transcriptase (Invitrogen) with DNAse I (Ambion) treatment for 30 min. The one-tenth of the produced cDNA was amplified by PCR using Taq DNA polymerase (Invitrogen) and two reporter sequence-specific primers. The PCR products were fluorescently labeled by primer extension with 6-arboxyfluorescein (6-FAM) 5'-labeled reporter sequence-specific primer (2 min at 95 C, 20 s at 68 C and 10 min at 72 C) and these products were digested with 5U of HpaI (New England Biolabs) for 2h at 37 C. The fragments were purified using Qiaquick PCR columns (Qiagen), analyzed on an ABI 3130xL genetic analyzer (Applied Biosystems) with peak positions identified by using a set of X-rhodamine (ROX)-labeled MapMarker1000 molecular weight standards (BioVentures). The raw capillary electrophoresis data was processed using Attagraph software (Attagene).

Chain of Heat shock factor protein 1 (Homo sapiens) (Q00613 whole entry, looked up): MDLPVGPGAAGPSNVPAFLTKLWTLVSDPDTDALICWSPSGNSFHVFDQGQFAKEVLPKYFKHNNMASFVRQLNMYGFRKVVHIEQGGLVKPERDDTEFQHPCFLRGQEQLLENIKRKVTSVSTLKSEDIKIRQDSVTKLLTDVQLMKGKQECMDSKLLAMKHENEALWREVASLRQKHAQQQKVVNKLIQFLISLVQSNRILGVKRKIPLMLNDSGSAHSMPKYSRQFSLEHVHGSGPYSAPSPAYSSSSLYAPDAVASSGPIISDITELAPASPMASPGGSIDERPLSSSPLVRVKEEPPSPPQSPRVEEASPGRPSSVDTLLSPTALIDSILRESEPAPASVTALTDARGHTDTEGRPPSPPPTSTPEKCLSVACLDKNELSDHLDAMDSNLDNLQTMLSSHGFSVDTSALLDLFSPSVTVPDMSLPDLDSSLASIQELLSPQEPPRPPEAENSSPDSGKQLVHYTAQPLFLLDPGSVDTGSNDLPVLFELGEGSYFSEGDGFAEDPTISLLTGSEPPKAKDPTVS

Row | Compound | outcome | AC50
1 | CCCCCCCCCCCCCCC | inactive | 
2 | O=C(CC(=O)C(F)(F)C(F)(F)C(F)(F)F)c1cccs1 | inactive | 86.8 µM (active)
3 | CC(C)(O)C(=O)c1ccccc1 | inactive | 
4 | OCC(CO)(CBr)CBr | inactive | 
5 | FCOC(C(F)(F)F)C(F)(F)F | inactive | 
6 | O=C(O)CCC(F)(F)C(F)(F)C(F)(F)C(F)(F)C(F)(F)C(F)(F)F | inactive | 
7 | CCOC(OCC)C(=O)c1ccccc1 | inactive | 
8 | CCC(=O)C=Cc1ccc(OC)cc1 |  | 145 µM (active)
9 | O=C(c1ccccc1)c1ccccc1 | inactive | 
10 | c1cc[nH]c1 | inactive | 
11 | CCCCCCOC(=O)c1ccc(O)cc1 |  | 60.8 µM (active)
12 | CCOC=O | inactive | 
13 | C=CCOCC(CO)(CO)CO | inactive | 
14 | C=CC(=C)CC/C=C(\C)CCC=C(C)C | inactive | 
15 | CCOC=C(C(=O)OCC)C(=O)OCC | inactive | 
16 | FC(F)=C(F)C(F)(F)C(F)(F)C(F)(F)C(F)F | inactive | 
17 | Cc1[nH]nc2c1N=C(c1ccccc1Cl)c1cc([N+](=O)[O-])ccc1N2 | inactive | 
18 | Oc1ccc(Cc2ccccc2O)cc1 | inactive | 
19 | CCCCCCCCCCCC[N+](C)(C)CCCCCCCCCCCC | inactive | 
20 | Cc1cc(C(=C2C=CC(=Nc3ccc(S(=O)(=O)O)cc3)C=C2)c2ccc(Nc3ccc(S(=O)(=O)O)cc3)cc2)cc(S(=O)(=O)O)c1N | inactive | 

Row | Compound | outcome | AC50
21 | FC(F)(F)C1(F)C(F)(F)C(F)(F)C(F)(F)C(F)(C(F)(F)F)C1(F)F (stereo not given) | inactive | 
22 | COc1cc(OC)nc(NC(=O)NS(=O)(=O)Nc2ccccc2C(=O)N(C)C)n1 | inactive | 
23 | CCCCCCCCCCCC(=O)O | inactive | 
24 | C=COC(=O)C(C)(C)CCCCCC | inactive | 
25 | O=C1OC2(c3ccccc31)c1cc(I)c(O)c(I)c1Oc1c2cc(I)c(O)c1I | inactive | 
26 | O=S(=O)(O)c1ccc2cc(O)ccc2c1 | inactive | 
27 | NC(C(F)(F)F)C(F)(F)F | inactive | 
28 | COc1ccccc1NC(=O)c1cc2ccccc2cc1O |  | 57.3 µM (active)
29 | COCN(COC)c1nc(N(COC)COC)nc(N(COC)COC)n1 | inactive | 
30 | CCOC(=O)CN[C@@H](C(=O)N1CC[C@H]1C(=O)NCc1ccc(/C(N)=N/O)cc1)C1CCCCC1 | inactive | 
31 | CCCCCCCCCC=CCC1CC(=O)OC1=O (stereo not given) | inactive | 
32 | CN(C)c1ccc(C(=C2C=CC(=[N+](C)C)C=C2)c2ccccc2)cc1 |  | 1.46 µM (active) and 1.26 µM (active)
33 | Cc1cc(Cc2cc(C)cc(C(C)(C)C)c2O)c(O)c(C(C)(C)C)c1 | inactive | 
34 | CC=O | inactive | 
35 | Cc1ccc2ccc3ccc(C)cc3c2c1 | inactive | 
36 | CCN(CCC#N)c1ccccc1 | inactive | 
37 | Cc1ccccc1OCC(=O)O | inactive | 
38 | CCCC=O | inactive | 
39 | C[C@]12CC[C@@H]3c4ccc(O)cc4CC[C@H]3[C@@H]1C[C@@H](O)[C@@H]2O | inactive | 
